Screening results (PubChem)
CSC inhib: cancer stem cell viability inhibitors, primary screen, luminescence; 300,000 tested, 1.1% active; cancer stem cell-like cells viability; inhibition, % at 7.5 µM; in the data active = inhibition above about 75%; tested in HMLE shEcad cells
MPTP inh: mitochondrial permeability transition pore inhibitors, primary screen, biochemical, isolated mouse mitochondria, absorbance | Ca2+ swelling absorbance, 30 min | inhibition, % at 10 µM | 360,000 tested, 1.4% active;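 active = inhibition of 50% or more, scaled per plate between neutral and stimulator controls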
Gli-Sufu antag: Gli-Sufu pathway antagonists, primary screen, luciferase luminescence, Sufu-KO-LIGHT cells, uHTS | Sufu-KO-LIGHT fibroblasts, Gli luciferase reporter luminescence | inhibition, % at 5 µM | 340,000 tested, 0.74% active;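 active = inhibition above about 55%, limit read from the data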
Mdm2-MdmX inh: inhibitors of human Mdm2-MdmX association, primary screen, cell-based, luminescence, split luciferase, SaOS-2, uHTS. inhibition, % at 8 µM. 330,000 tested, 3% active. SaOS-2 split-luciferase Mdm2/MdmX complementation;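 active = inhibition of at least 50% at 8 µM in the primary screen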
Target sequence (O15151 whole entry, looked up): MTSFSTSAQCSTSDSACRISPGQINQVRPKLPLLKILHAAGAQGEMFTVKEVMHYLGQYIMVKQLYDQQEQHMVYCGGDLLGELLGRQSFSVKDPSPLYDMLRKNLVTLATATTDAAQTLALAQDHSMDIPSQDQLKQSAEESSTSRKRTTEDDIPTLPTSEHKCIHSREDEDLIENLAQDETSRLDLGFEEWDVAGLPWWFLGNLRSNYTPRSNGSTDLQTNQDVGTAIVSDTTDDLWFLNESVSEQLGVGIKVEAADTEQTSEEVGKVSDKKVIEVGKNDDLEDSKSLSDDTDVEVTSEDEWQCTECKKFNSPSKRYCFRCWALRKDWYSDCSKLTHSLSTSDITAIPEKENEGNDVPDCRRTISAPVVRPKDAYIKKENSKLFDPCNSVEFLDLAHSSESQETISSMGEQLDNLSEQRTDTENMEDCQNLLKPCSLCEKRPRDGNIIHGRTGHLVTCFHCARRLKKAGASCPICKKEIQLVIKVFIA
Target sequence (Q00987 whole entry, looked up): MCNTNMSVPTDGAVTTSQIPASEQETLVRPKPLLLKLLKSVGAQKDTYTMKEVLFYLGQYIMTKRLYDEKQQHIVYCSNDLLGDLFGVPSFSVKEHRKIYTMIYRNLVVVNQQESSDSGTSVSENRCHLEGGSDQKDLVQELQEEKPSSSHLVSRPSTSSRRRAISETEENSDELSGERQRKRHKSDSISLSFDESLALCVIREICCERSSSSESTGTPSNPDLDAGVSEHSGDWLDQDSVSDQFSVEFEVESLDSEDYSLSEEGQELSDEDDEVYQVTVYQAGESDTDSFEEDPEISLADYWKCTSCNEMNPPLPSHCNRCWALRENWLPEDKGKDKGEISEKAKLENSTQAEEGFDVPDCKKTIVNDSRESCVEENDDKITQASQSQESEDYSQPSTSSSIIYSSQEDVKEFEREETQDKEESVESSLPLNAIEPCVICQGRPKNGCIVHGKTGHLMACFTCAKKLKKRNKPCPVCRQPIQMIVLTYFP
Beta apoptosis: inhibitors of cytokine-induced beta cell apoptosis, primary screen, luminescence. INS-1E cytokine-induced death, ATP luminescence, 48 h; percent of positive-control rescue, neutral wells zero. protection from apoptosis, % (concentration not given with the values). 300,000 tested, 0.8% active;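 active = Every replicate reaches about 75%, or at least half do and their mean reaches it too, limit read from the data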;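 also: higher means more ATP so stronger rescue from cytokine killing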
NR3A LBD binder: binders of NR3A ligand-binding domain, primary screen, biophysical, differential scanning fluorimetry, uHTS. Glutamate receptor ionotropic, NMDA 3A (GRIN3A) ligand-binding domain. NR3A LBD differential scanning fluorimetry, Tm shift; 0% = protein alone, 100% = glycine-bound protein. Tm shift relative to glycine control, % at 25 µM. 340,000 tested, 2.5% active. AID 1259313, 2017;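 active = melting temperature shift of at least 10% of the positive control shift, at one fixed dose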
Mdm2 MdmX conf: Mdm2-MdmX complex disruptors, retested hits, confirmation, luminescence, single concentration; shares compounds with Mdm2-MdmX inh; AID 489028, 2010; inhibition, % at 8 µM; 10,000 tested, 55% active; Mdm2-MdmX binding, luminescent assay; in the data active = inhibition above about 40%
FLuc counter: full-length luciferase signal inhibition, confirmation, counter-screen for Mdm2/MdmX interaction inhibitor project, cell-based, single concentration, SaOS-2; shares compounds with Mdm2-MdmX inh; SaOS-2 full-length luciferase counterscreen, luminescence; inhibition, % at 8 µM; 6,200 tested, 77% active; AID 504607, 2011;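 active = mean inhibition at 8 µM reaching about 37%, which flags the compound as non-specific, limit read from the data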;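 also: p53-null SaOS-2 cells with luciferase driven by a doxycycline-inducible promoter; compound on cells about two nights before reading with doxycycline added after day one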
Gli-Sufu confirm: Gli-SUFU pathway antagonists, confirmation, single concentration, luciferase luminescence, Sufu-KO-LIGHT cells; shares compounds with Gli-Sufu antag; Gli luciferase reporter; inhibition, % at 5 µM; 2,500 tested, 40% active; AID 602428, 2012;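 active = mean inhibition at 5 µM reaching about 45%, limit read from the data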
Gli cytotox: cytotoxicity in Sufu-KO-LIGHT cells, confirmation, cytotoxicity control for Gli-SUFU antagonist project, cell-based, ATP luminescence, single concentration | shares compounds with Gli-Sufu antag | cytotoxicity, % at 5 µM | 2,500 tested, 32% active;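 active = mean cytotoxicity at 5 µM above about 25%, limit read from the data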;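 also: cells exposed to compound overnight for roughly 16 to 18 hours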
Wnt3a counter: Wnt3a reporter signal inhibition, confirmation, counter-screen for Gli-SUFU antagonist project, Wnt-LIGHT cells, luminescence, single concentration. shares compounds with Gli-Sufu antag. Wnt3a-driven luciferase reporter. inhibition, % at 6.25 µM. 2,500 tested, 20% active. AID 651995, 2013;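 active = mean inhibition above about 25%, limit read from the data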
Rh123 counter: fluorescence retest of MPTP screen hits in isolated mitochondria, single concentration. inhibition, % at 10 µM. shares compounds with MPTP inh. 5,000 tested, 78% active. membrane potential, Rhodamine 123 fluorescence; in the data active = inhibition above about 22%
MPTP abs DR: mitochondrial permeability transition pore inhibitors, dose response, biochemical, absorbance, uHTS hits | IC50, µM | isolated mitochondria swelling | shares compounds with MPTP inh | 780 tested, 58% active; in the data active = IC50 below about 20 µM
MPTP cs DR: fluorescent counter-screen in isolated mitochondria, dose response, counter-screen for MPTP inhibitor project, biochemical, fluorescence, uHTS hits | isolated mitochondria counterscreen, fluorescence read-out | 780 tested, 49% active | shares compounds with MPTP inh | AID 651564, 2012 | IC50, µM; in the data active = IC50 below about 80 µM
Of the large screens only hits and unclear results are named; the others gave an inactive call (follow-up assays come after a bar, where shown); ! = not confirmed by another sample. Sampled rows, rich in hits. Any-hit rate of the full collection: about 6.6%.

Cc1ccc2c(C)c(C(=O)NCc3ccc(S(N)(=O)=O)cc3)oc2c1C	Gli-Sufu antag 59 | Gli-Sufu confirm inactive | Gli cytotox inactive | Wnt3a counter inactive
Cc1ccc2oc(=O)c3cnn(CC(=O)NC4CCC(C)CC4)c3c2c1 (centres undefined)	none | Gli-Sufu confirm inactive | Gli cytotox inactive | Wnt3a counter inactive
Cc1cc(NC(=O)c2cccc(S(=O)(=O)N3CCC(C)CC3)c2)no1	none
CCOC(=O)c1ccccc1NS(=O)(=O)c1ccc(C)cc1	none
CCn1nc([N+](=O)[O-])c(C(C#N)c2nc3cc(C(F)(F)F)ccc3s2)c(Cl)c1=O (centres undefined)	CSC inhib 112.3, MPTP inh 113.9, Mdm2-MdmX inh 76.1 | Mdm2 MdmX conf 72.4 | FLuc counter 49.8 | Rh123 counter inactive
Cc1ccc2sc(N(CCCN(C)C)C(=O)c3ccc(S(=O)(=O)N4CCc5ccccc5C4)cc3)nc2c1C	MPTP inh 90, Mdm2-MdmX inh 98, NR3A LBD binder 14 (no result: Beta apoptosis) | Mdm2 MdmX conf 75 | FLuc counter 51 | Rh123 counter inactive | MPTP abs DR inactive | MPTP cs DR inactive
CCCc1nnc(SCC(=O)Nc2cccc(Cl)c2Cl)o1	none
CCOc1ccc(NS(=O)(=O)c2ccc3c(c2)N(C(C)=O)CCS3)cc1	none | Gli-Sufu confirm inactive | Gli cytotox inactive | Wnt3a counter inactive
C=CCCc1ccc(C#N)c(SCc2c(C(=O)OCC)c3cc(OC(C)=O)c(Br)cc3n2C)n1	MPTP inh 71.3, Gli-Sufu antag 73.1, Mdm2-MdmX inh 65.5, Beta apoptosis 109.5 | Mdm2 MdmX conf 89.3 | FLuc counter inactive | Gli-Sufu confirm 85.4 | Gli cytotox 43.3 | Wnt3a counter 41.3 | Rh123 counter 75.8
CN1CCN(C(=O)c2cc3ccccc3[nH]2)CC1	none | Gli-Sufu confirm inactive | Gli cytotox inactive | Wnt3a counter inactive
CCCCNc1c(CC(C)C)nc2nc(C)cc(C)n12	none (no result: CSC inhib, Gli-Sufu antag, Mdm2-MdmX inh, Beta apoptosis, NR3A LBD binder)
Cc1nn(Cc2ccccc2)c(C)c1NC(=O)CCCn1nc([N+](=O)[O-])c(Cl)c1C	none | Gli-Sufu confirm inactive | Gli cytotox inactive | Wnt3a counter inactive
Cc1cc(C)c2sc(N(CCCN(C)C)C(=O)c3ccc(S(=O)(=O)N(C)Cc4ccccc4)cc3)nc2c1	MPTP inh 82, Mdm2-MdmX inh 93 (no result: Beta apoptosis) | Mdm2 MdmX conf 48 | FLuc counter 69 | Rh123 counter inactive | MPTP abs DR 8.8 | MPTP cs DR 45
CN(C)CCN(C(=O)/C=C/c1cccs1)c1nc2c(F)cc(F)cc2s1	MPTP inh 102.0, Mdm2-MdmX inh 69.4 | Mdm2 MdmX conf 41.9 | FLuc counter inactive | Rh123 counter inactive
CCCCCCc1cc2cc(C(=O)Nc3cccc(OC)c3)c(=O)oc2cc1O	MPTP inh 56, Gli-Sufu antag 61, Mdm2-MdmX inh 95, Beta apoptosis 99 (no result: CSC inhib) | Mdm2 MdmX conf inactive | Gli-Sufu confirm 58 | Gli cytotox inactive | Wnt3a counter 79 | Rh123 counter 21
CC(C)COCC(CN(Cc1ccccc1)c1ccccc1)N1CCCC1 (centres undefined)	MPTP inh 92, Mdm2-MdmX inh 60 | Mdm2 MdmX conf inactive | Rh123 counter inactive | MPTP abs DR 14 | MPTP cs DR 44
O=C(NCCc1ccccc1F)C1C(=O)Nc2ccccc2C(=O)N1C1CCCCC1 (centres undefined)	none (no result: CSC inhib, Gli-Sufu antag, Mdm2-MdmX inh, Beta apoptosis, NR3A LBD binder)
CCOC(=O)c1cccc(NC(=O)CCNS(=O)(=O)c2cc(Br)cnc2N)c1	none
Nc1nc(SCC(=O)Nc2cccc(Oc3ccccc3)c2)n[nH]1	none | Gli-Sufu confirm inactive | Gli cytotox inactive | Wnt3a counter inactive
COc1ccc(C(=O)NC2CCN(CC(=O)N3CCCCC3)CC2)cc1	none
c1cncc(C2Nc3ccccc3-c3nc4ccccc4n32)c1 (centres undefined)	MPTP inh 59.0, Mdm2-MdmX inh 52.7 | Mdm2 MdmX conf 51.7 | FLuc counter 63.5 | Rh123 counter 88.1
O=c1[nH]c(=O)n(-c2ccc(F)cc2)c2c1C(C(F)(F)F)(C(F)(F)F)N=C(c1ccc(F)cc1)N2	MPTP inh 100, Gli-Sufu antag 75, Mdm2-MdmX inh 53, Beta apoptosis 76 (no result: CSC inhib) | Mdm2 MdmX conf inactive | FLuc counter 68 | Gli-Sufu confirm 69 | Gli cytotox inactive | Wnt3a counter 77 | Rh123 counter 85
CCOc1ccc(CCNC(=O)CCNC(=O)c2ccccc2Cl)cc1OCC	none
O=C(Nc1ccc(F)cc1)Nc1nnc(COc2ccccc2F)s1	MPTP inh 83.0, Mdm2-MdmX inh 91.4, NR3A LBD binder 36.5 | Mdm2 MdmX conf 82.0 | FLuc counter 44.2 | Rh123 counter 82.9
CCOC(=O)C1=C(COCCN)NC(C)=C(C(=O)OC)C1c1ccccc1Cl (centres undefined)	MPTP inh 98.7, Mdm2-MdmX inh 61.9! | Mdm2 MdmX conf inactive | Rh123 counter inactive | MPTP abs DR 3.98 | MPTP cs DR 72.5!
COc1ccc(NS(=O)(=O)c2ccc(-c3coc(C)n3)cc2)cc1OC	MPTP inh 98, Gli-Sufu antag 73, Beta apoptosis 107 (no result: NR3A LBD binder) | Gli-Sufu confirm 73 | Gli cytotox 28 | Wnt3a counter 51 | Rh123 counter 83
O=C(Nc1ccc(Cl)cc1)Nc1csc([N+](=O)[O-])c1	MPTP inh 79, Mdm2-MdmX inh 94, Beta apoptosis 80, NR3A LBD binder 33 | Mdm2 MdmX conf 76 | FLuc counter inactive | Rh123 counter 78
CCCCCCCCCn1c2c(c(=N)c3c1CCC3)CCCC2	MPTP inh 103.6, Gli-Sufu antag 88.5, Mdm2-MdmX inh 98.0 (no result: CSC inhib, Beta apoptosis) | Mdm2 MdmX conf 95.5 | FLuc counter inactive | Rh123 counter 101.2
